Screen size: about 69,000 compounds; about 8,600 (12%) showed an effect of 50% or more. The sample holds strong results, similar compounds and a random draw of the others, so the mix is not that of the screen.
System: Plasmodium berghei
Test: Screen against P. berghei liver stage (PbLuc), transformed with Luciferase, at 10uM
Assay type: functional, HepG2
Conditions: tested at 10 uM

| SMILES | INHIBITION |
| --- | --- |
| c1cnn(CCCO[C@@H]2CC[C@H]3[C@H]2OCCN3CC2CC2)c1 | 53% |
| COCC1CN(Cc2ccc(F)cc2)Cc2nn(C)cc21 (stereo not drawn) | 8.93% |
| COc1ccc(NC(=O)Cn2cc(-c3ccccc3)ncc2=O)cn1 | 44.9% |
| Cc1ccccc1C(=O)N1CC(C(=O)NCC2CC2)C2(CCOCC2)C1 (stereo not drawn) | -41.4% |
| Cc1cc(N2CCC(N(C)C(=O)c3ccccc3F)CC2)nc(C)n1 | 56.1% |
| Cc1nnc(N2CC[C@H]3O[C@H](C(=O)NCc4ccccn4)CC[C@H]32)s1 | 21.8% |
| Cc1cc(N(C)Cc2snnc2C)nc(-c2cccnc2)n1 | -26.2% |
| CC(Cn1cnc2cn(C)nc2c1=O)Oc1cccnc1 (stereo not drawn) | 52.6% |
| COCC(=O)N1CCC(Nc2ccnc3ccc(Cl)cc23)CC1 | -56.3% |
| CCOc1ncccc1CNC(=O)N1CCCC1c1ccsc1 (stereo not drawn) | 40.9% |
| COC[C@]1(O)CCN(Cc2ccc(N(C)C)nc2)CC1(C)C | 22.6% |
| CCCc1nnsc1C(=O)N1CCN(CC(O)C2CC2)CC1 (stereo not drawn) | 37.4% |
| O=C(NCCc1cccnc1)c1nc2c(s1)CCCN2C(=O)C1CC1 | 35.8% |
| c1ccc(NC[C@@H]2CCC[C@@H]3CN(c4ncccn4)C[C@@H]32)nc1 | 48.4% |
| Cc1cn[nH]c1C1COCCN1C(=O)c1ccc2c(c1)CCCC2 (stereo not drawn) | -6.88% |
| CC(C)NC(=O)C(c1ccccc1)N1CCn2c(nnc2C2CC2)C1 (stereo not drawn) | 50.4% |
| COCc1cncc2c1CCN(C(=O)c1ccc(C)o1)C2 | 7.11% |
| COC(C(=O)N1CCN(Cc2noc(C)n2)CC1)c1ccccc1 (stereo not drawn) | 53.8% |
| Cc1ccc(S(=O)(=O)NC(=O)CCC(F)(F)F)cc1N(C)C | 13.139% |
| CC(=O)N1N=C(c2ccco2)OC1C(=O)NCCc1ccc(O)cc1 (stereo not drawn) | 48% |
| CNC(=O)c1cccc(C2CNCCN2C(=O)c2ccn(C)n2)c1 (stereo not drawn) | 33.7% |
| O=C(c1cnccn1)N1CCN2C[C@H](OCc3ccccc3F)C[C@H]2C1 | 59.8% |
| COC(=O)c1cccc(CNC(=O)CC(F)(F)F)c1 | 51.4% |

| SMILES | INHIBITION |
| --- | --- |
| Cc1oc(-c2nc(C#N)c(NC3CC3)o2)cc1S(=O)(=O)N1CCCC1 | 25.8% |
| Fc1ccc(CC2CCN(Cc3cscn3)CC2)cc1 | 68.1% |
| CC1CCN(c2nc3c(cnn3-c3ccccc3)c(=O)[nH]2)CC1 | 89.6% |
| O=C1C[C@H]2[C@@H](CCN2C(=O)Cc2ccsc2)N1Cc1cccnc1 | 62.9% |
| CNC(=O)c1cc2c(nc1N(C)C)CCN(S(=O)(=O)CC(C)C)CC2 | -22.8% |
| CCCc1nc(N2CCCC(CCOC)C2)c2cnn(C)c2n1 (stereo not drawn) | 40.6% |
| Cc1cccn2c(=O)cc(CN3CCCC3Cn3cncn3)nc12 (stereo not drawn) | -30.7% |
| CCCc1ccc(C(C)Nc2ncnc3c2CCNC3)cc1 (stereo not drawn) | 74.7% |
| Cc1cnn(CC2CN(CC(=O)N(C)c3nccs3)CCO2)c1 (stereo not drawn) | 11.8% |
| CCS(=O)(=O)CCSc1ccc(Cl)cc1 | 18.6% |
| CCOC(C)C(=O)NCCNS(C)(=O)=O (stereo not drawn) | 19.3% |
| Cn1nc(C(=O)NCc2ccc(OC3CCCCC3)nc2)ccc1=O | 47.7% |
| COCCn1ccc2c(NC(=O)c3n[nH]c4c3CCC4)cccc21 | 9.57% |
| O=C(Cc1cccnc1)N1CCC2(CC1)CCN(C1CCOC1)C2 (stereo not drawn) | 53.4% |
| Cc1nc(-c2cccc(C(=O)O)c2)c[nH]1 | -34.8% |
| CCS(=O)(=O)N1C[C@@H](c2nnc(C)o2)C[C@H]2OCC[C@H]21 | 18.7% |
| COCc1nn(C(C)C)c2c1CCN(Cc1ccoc1)C2 | -76.7% |
| CN[C@@H]1CCC[C@@H](Oc2ccccc2Oc2ccc(C)cc2)[C@@H]1O | 60.2% |
| CCOCCC(=O)N1CCCN(c2ccccc2C)CC1 | 15.2% |
| O=C(CCN1CCC(C(=O)c2cc(F)ccc2F)CC1)NC1CCCC1 | 36.2% |
| O=C(O)Cc1cn2cc(C(F)(F)F)ccc2n1 | 7.38% |
| O=c1oc(-c2cccs2)nn1CC(O)c1ccc(F)cc1 (stereo not drawn) | -23.5% |
| Cc1cccc(COC2COC3(CCN(S(C)(=O)=O)CC3)C2)n1 (stereo not drawn) | 44.2% |

| SMILES | INHIBITION |
| --- | --- |
| CCCNC(=O)c1nn(CC)cc1NC(=O)C(C)n1ncc(Cl)c1C (stereo not drawn) | 8.49% |
| Cc1ccc(C(=O)N2CCc3c(CN4CCCC4)nn(C)c3C2)cc1C | 44.3% |
| N#Cc1ccc(N2CCC3(CC2)CC(OCc2cccnc2)CO3)cc1 (stereo not drawn) | 58.5% |
| CCn1cc(CN2CCN(CC(O)c3cc(C)ccc3C)CC2)c(C)n1 (stereo not drawn) | 43.6% |
| CC(CN1CCOCC1)NC(=O)c1cc(Cl)c2c(c1)OCCO2 (stereo not drawn) | -23.7% |
| CC[C@H](C)[C@H](N)C(=O)N1CC(=O)c2sc(NC3CCCCC3)nc2C1 | 35.2% |
| CCn1ncc(-c2cc(C(F)(F)F)nc(N3CCC(N)CC3)n2)c1C | -1.84% |
| O=C(c1ccnc(-n2cnnc2)c1)N1CCCC2(CCNC2)C1 (stereo not drawn) | 56.5% |
| Cc1sc2nc(CCN)nc(N(CCN(C)C)CC3CCCO3)c2c1C (stereo not drawn) | 51.3% |
| Cc1cc2nc(C(C)C)cc(NCCc3ccncc3)n2n1 | 34% |
| CCCNS(=O)(=O)c1ccc2[nH]c(=O)cc(C)c2c1 | 14.3% |
| N#Cc1c(F)cccc1Nc1cnn(CC(=O)N2CCOCC2)c1 | 19.2% |
| CN(C)CCn1c2c(ccc1=O)CCN(C(=O)c1cccs1)CC2 | 13.5% |
| O=C(C1CCOC1)N1CCc2ncc(CNc3ccccn3)n2CC1 (stereo not drawn) | 41.5% |
| O=c1c(=CS(=O)(=O)Nc2ccccc2)[nH]c(=O)n2cccc12 | -63.5% |
| CC(=O)N1CCn2c(COCc3csc(C)n3)cnc2C1C (stereo not drawn) | -14.8% |
| Cc1nnn2c1COCC(CNCc1nccs1)C2 (stereo not drawn) | -27.6% |
| CC(C)NC(=O)c1nnn(-c2ccc(F)cc2)c1C1CC1 | -38.2% |
| CCN(Cc1nc2c(cnn2C)c(=O)[nH]1)c1cccc(C)c1 | 11.2% |
| Cc1ccc2c(c1)CN(CC(=O)NCCc1ccc(F)cc1)CC(C)O2 (stereo not drawn) | -46.4% |
| CC(C)(C)C(=O)NCCC(=O)N1CCC(Nc2cccnn2)CC1 | 41.5% |
| Cc1nc[nH]c1C(=O)N1CCC2(CN(C)C(=O)O2)C1 (stereo not drawn) | -11.2% |

Reference: ChEMBL document CHEMBL4513216, “Probing the Open Global Health Chemical Diversity Library for Multistage-Active Starting Points for Next-Generation Antimalarials” (ACS Infect Dis, 2020)
